Assay results taken from the supplement of paper PMC11417369.
± gives the standard deviation of the averaged measurements. Whole data set: some 25,000 sequences, median “ln(normalized median fluorescence intensity)” near 10, cut for the highest 2% near 12. The list comes from a sample in which the highest values are over-represented; it also holds similar and randomly drawn sequences.

System: PfAP2-G AP2 domain (GST-tagged)
Assay: gcPBM binding intensity (ln(normalized median fluorescence intensity)); higher = stronger DNA binding
Procedure, shortened: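 GST-tagged P. falciparum DNA-binding domains produced in E. coli were incubated for 1 h on an Agilent 4 × 180k array of primer-extended double-stranded 36-bp intergenic genomic probes with negative controls. Binding intensity is the highest Masliner-normalised natural-log median intensity across replicate spots of either probe orientation, with bound protein detected by Alexa488 anti-GST antibody at 488 nm.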

Row | Sequence | gcPBM binding intensity (ln)
1 | TTAAGTAGTACATACACACACATATACAAAAAGAAA [CACACA_site3972] | 11.7 ± 1.2
2 | ATATATTTATATAGGTGTACATATTTTGCTATTCAA [XGTACX_site5199] | 11.6 ± 0.77
3 | TTGTATATATATGGAAAAATATATATATATATATAT [GTGCAC_negctrl_site591] | 10.3 ± 0.83
4 | TATGCTATTATATATGTACACACCAATTTATTTATA [CACACA_site3918] | 11.3 ± 0.74
5 | ATAAATAAAGGACACACACACACACTAGAAAAAAAA [CACACA_site5450] | 11.2 ± 0.92
6 | GTATATATGTATGTATGTACGTATATAGTTATGTAT [XGTACX_site6769] | 11.6 ± 0.93
7 | ATTCTACGCACGCGCACACACAACAAAAAAAAAAAA [CACACA_site3538] | 10.8 ± 0.68
8 | ATATATTATTTCTAGTGTACATACCCATATATAATA [XGTACX_site8902] | 11.2 ± 0.69
9 | TAAACAGTATGCAACGCATGCGTTGTTATATATAAA [TGCATGCA_site232] | 9.88 ± 0.042
10 | TTCTTTTTCCAATTTGCACACCACAAAATTATATAT [CACACA_site2909] | 10.5 ± 0.28
11 | TATCATATATGAAGGTGTACGATTTATTATATAAAT [XGTACX_site7010] | 11.4 ± 0.95
12 | TATTTTAATTTTTGTTGTACGCAAATGTGAGGGCAT [XGTACX_site4663] | 11.7 ± 1.2
13 | GAAACGTTTTTGAGTAGTACACACACAATAAGGATG [XGTACX_site6809] | 11.7 ± 1.1
14 | TTTATATGTATTAAGTGTACACATATAATGTGTTTT [XGTACX_site4890] | 11.6 ± 0.87
15 | ATAACATACATAACAACACACAATATTTATATGTAT [CACACA_site210] | 9.85
16 | CATATATAACATATAACACACATACTTAGTATTACA [CACACA_site5674] | 10.1 ± 0.24
17 | TAATAAATAAAATAGAGTACAGGGATTTCATTAAAT [XGTACX_site8979] | 11.4 ± 0.82
18 | AAAATTTTTCTTAAAGCATGCACAATTAAGAAGACG [TGCATGCA_site883] | 10.2 ± 0.13
19 | AAAATAATATATGTATGTACATATACACATATAGAA [XGTACX_site2218] | 11.1 ± 0.59

Row | Sequence | gcPBM binding intensity (ln)
20 | GTATTATATTTCAACTGTACGTAAAACTATTAAAAT [XGTACX_site3679] | 11.7 ± 1.1
21 | ATTAAGTTCAAATGTAGTACGTGTAAAAAAAAAAAA [XGTACX_site1578] | 11.4 ± 0.83
22 | TTAACAAAATTTCCGTGTACGTAAATAAGAACATAG [XGTACX_site7200] | 11.8 ± 0.95
23 | CGCATGTATTTTGTGTGTACTAATTATAATCAACTT [XGTACX_site4709] | 11.4 ± 0.83
24 | ATAATTATAAAATAAACACACATATATATTTATATG [CACACA_site440] | 9.98 ± 0.16
25 | AAAAATATATAAACACGTACACACACATATATGTAT [XGTACX_site7436] | 11.6 ± 0.88
26 | ACATATATATAAAGGTGTACACATATATATATATAT [XGTACX_site4779] | 11.7 ± 0.76
27 | AATGAATATTAAAGGAGTACACATAATAAGTAAGAA [XGTACX_site7354] | 11.7 ± 0.99
28 | GACATTTCTTGGGATACATGCATGTCCCAGAACAAA [TGCATGCA_site271] | 10.6 ± 0.4
29 | ATATATATATTAACAATACACACGTGTATACCTTAT [CACACA_site2217] | 10.38 ± 0.078
30 | ATTAAAAACGGGTGTACACATATATAAATATATATA [CACACA_site4539] | 11.7 ± 0.89
31 | ATATATTCATTTTTATGTACGTAAATTGTAAATTGG [XGTACX_site8242] | 11.6 ± 0.92
32 | ATATCTTCACTTATATGTACTTACATTTTTTTTTTT [XGTACX_site8696] | 11.4 ± 0.81
33 | TTGGGCATAATGTCATGTACACAAATAATTCTTTAT [XGTACX_site861] | 11.5 ± 1
34 | ATATTTTTTTTTTCGTGTACGCATAAATATATCTAA [XGTACX_site3360] | 11.6 ± 0.95
35 | ATATATATTATATGCACACTAATAAGACTATTTAAA [CACACA_site3554] | 10.1 ± 0.23
36 | AAAGAATAATTAAATACACACATATTACAGTAAAAA [CACACA_site2450] | 10.03 ± 0.092
37 | AACAATTAGAACTTTGCACACTTCTATATATTTTGT [CACACA_site674] | 9.91 ± 0.2
38 | TGTGTTAATATATGAAGTACACAATACACACTAATT [XGTACX_site5469] | 11.4 ± 0.73

Row | Sequence | gcPBM binding intensity (ln)
39 | AAAAAAGATATATAAACACACATATTTATATACACA [CACACA_site6866] | 9.66 ± 0.16
40 | AATTAAAAAAAATACACACACACATACACATATATA [CACACA_site3298] | 10.2 ± 0.22
41 | ATATATATATAATGTGTACACACATATGTATTTATA [CACACA_site8170] | 11.7 ± 0.67
42 | TCTATAAAGGAATATACACACATATATATATATATA [CACACA_site410] | 9.9 ± 0.32
43 | TTTCATTTAGCTTTTACACACTATATATTATTGATT [CACACA_site16] | 9.82 ± 0.11
44 | AAATAAAATAAAAGCACACAAAATGTAAATAATTAT [CACACA_site2775] | 10.01 ± 0.035
45 | CCATATATTTGGTATAGTACTTTTTATTTTATTTCA [XGTACX_site8933] | 11.1 ± 0.5
46 | GTAGGTGTTTTTGGTTGTACATATAAATATATATAC [XGTACX_site3380] | 11.3 ± 0.8
47 | AATTTATTTTTTTAATGTACATATGGTATAAATATA [XGTACX_site8012] | 11.3 ± 0.79
48 | TTTATATTTAAAAGGATGCACTACAAATTCTAAATA | 10.3 ± 0.3
49 | AATTTTTTTTTATTGTGTACTTATTTTTTTATATTT [XGTACX_site917] | 11.7 ± 0.88
50 | TGTAAATATAAATGTAATAAATATGTAAAAATAAAT [XGTACX_negctrl_site171] | 9.79 ± 0.13
51 | TTCTTTTTTATTTATACATGCAATAAAAAATTGATT [TGCATGCA_site730] | 9.925 ± 0.064
52 | TATATTATAGGTTGTGTACACATATTATATAGTACT [CACACA_site4583] | 11.6 ± 0.88
53 | TTACAATAAATTATAGTGCAATATTTTATTTAATAT | 9.9 ± 0.26
54 | ATAATATGAAGAAGCACACTCAATTAAATACAGATA [CACACA_site4690] | 9.97 ± 0.071
55 | TTAACATAAATTGTGTCATTTTTTTTTTTTTTTTTA [CACACA_negctrl_site1221] | 9.725 ± 0.021
56 | CATATTAATATTATGGGTACATATAAATTTACATTC [XGTACX_site687] | 11.4 ± 0.83
57 | ACCCAAGAGAAAAGAGAAAGAAATATGTGTATATTG [GTGCAC_negctrl_site214] | 9.92 ± 0.042
